Assay [1] can be described thus: qHTS assay to identify small molecule agonists of the vitamin D receptor (VDR) signaling pathway - cell viability counter screen (AID 743224). Further: nearly all actives have a fitted effect of over 50% in size. A digest of the protocol: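 Here cell health was gauged by luminescent ATP detection (CellTiter-Glo, 30 min RT) in VDR-bla cells that had been incubated with test compounds for 16 h at 37C and 5% CO2.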
(qHTS replaces the single test concentration by a dilution series.)

The nature of assay [2]: qHTS assay to identify small molecule antagonists of the vitamin D receptor (VDR) signaling pathway - cell viability counter screen (AID 743225). Further: nearly all actives have a fitted effect of over 50% in size. Further: potency means the concentration at half of the fitted maximal effect. A digest of the protocol: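 Same-well multiplex: following 16 h treatment of HEK 293T cells carrying a UAS-driven beta-lactamase reporter with compound and agonist (3 nM final), and a 2 h FRET substrate step, CellTiter-Glo was added and luminescence read after 30 min.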

Assay [3] in a line: qHTS assay to identify small molecule agonists of the NFkB signaling pathway (AID 1159509; active means well fitted curve in the direction sought with a large enough effect in the signal ratio in the repeat runs, not every such curve was filed as active; the % refers to the signal ratio). A digest of the protocol: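 NFkB-bla ME-180 cells with a beta-lactamase reporter under an NF-kB response element were plated overnight, treated with compounds in DMSO for 5 hr at 37 C, then loaded with FRET substrate for 1.5 hr at room temperature.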
The nature of assay [4]: qHTS assay to identify small molecule agonists of the endoplasmic reticulum stress response signaling pathway - cell viability counter screen (AID 1159517; calls by dose curve;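 further: HeLa cells carrying an ER stress response element beta-lactamase reporter; nearly all actives have a fitted effect of over 50% in size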). A digest of the protocol: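 Counter-screen wells were identical to the reporter wells. Cells were plated at 1,500 per well and dosed for 5 hr, then read for luminescence 30 min after CellTiter-Glo addition.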
The nature of assay [5]: qHTS assay to identify small molecule antagonists of the retinoid-related orphan receptor gamma (ROR-gamma) signaling pathway - cell viability counter screen (AID 1159520). Further: nearly all actives have a fitted effect of over 50% in size. A digest of the protocol: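 Tet-on ROR gamma CHO cells were given compounds for 2 hr, then doxycycline hyclate at 1 uM final, and incubated 16 hr at 37 C. Viability was measured as ATP content by CellTiter-Glo luminescence.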

Assay [6] can be described thus: qHTS assay to identify small molecule agonists of the AP-1 signaling pathway - cell viability counter screen (AID 1159525; calls by dose curve; further: nearly all actives have a fitted effect of over 55% in size). An outline of the steps:
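AP-1-bla ME-180 cells in Opti-MEM with 0.5% dialyzed FBS, compound exposure 5 h at 37 C in 15-point titration. Viability read in the same wells as ATP content by CellTiter-Glo luminescence, normalised to tetra-n-octylammonium bromide and DMSO controls.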

Assay [7] in a line: qHTS assay to identify small molecule agonists of the AP-1 signaling pathway (AID 1159526; calls by dose curve).
Assay [8] in a line: qHTS assay to identify small molecule agonists of the RXR signaling pathway - cell viability counter screen (AID 1159529). Further: nearly all actives have a fitted effect of over 50% in size. Further: potency means the concentration at half of the fitted maximal effect. An outline of the steps:
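Counter screen: CellTiter-Glo luminescence. Cells: RXR-alpha-UAS-bla HEK 293T. Medium: 2% charcoal-stripped FBS. Treatment: 16 h, 37 C. Reagent incubation: 30 min, RT.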

The nature of assay [9]: qHTS assay to identify small molecule antagonists of the retinoid acid receptor (RAR) signaling pathway - cell viability counter screen (AID 1159551). Further: nearly all actives have a fitted effect of over 35% in size. A digest of the protocol:
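Seed C3RL4 cells; next day add compound, then retinol to 1 uM final; incubate 6 h at 37 C; add CellTiter-Glo; read luminescence after 30 min at RT.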

The target in assay [10] is Retinoic acid receptor RXR-alpha (Homo sapiens) (UniProt P19793). The experiment in a line: qHTS assay to identify small molecule agonists of the RXR signaling pathway (AID 1159527; calls by dose curve; further: nearly all actives have a fitted effect of over 35% in size). A digest of the protocol: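 Compounds in DMSO were added to RXR-alpha-UAS-bla HEK 293T cells kept in 2% charcoal-stripped serum, and incubated 16 hr at 37 C with 5% CO2. Reporter signal came from a 2 hr B/G FRET substrate step.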
Sequence of Retinoic acid receptor RXR-alpha (Homo sapiens) (P19793 whole entry, looked up): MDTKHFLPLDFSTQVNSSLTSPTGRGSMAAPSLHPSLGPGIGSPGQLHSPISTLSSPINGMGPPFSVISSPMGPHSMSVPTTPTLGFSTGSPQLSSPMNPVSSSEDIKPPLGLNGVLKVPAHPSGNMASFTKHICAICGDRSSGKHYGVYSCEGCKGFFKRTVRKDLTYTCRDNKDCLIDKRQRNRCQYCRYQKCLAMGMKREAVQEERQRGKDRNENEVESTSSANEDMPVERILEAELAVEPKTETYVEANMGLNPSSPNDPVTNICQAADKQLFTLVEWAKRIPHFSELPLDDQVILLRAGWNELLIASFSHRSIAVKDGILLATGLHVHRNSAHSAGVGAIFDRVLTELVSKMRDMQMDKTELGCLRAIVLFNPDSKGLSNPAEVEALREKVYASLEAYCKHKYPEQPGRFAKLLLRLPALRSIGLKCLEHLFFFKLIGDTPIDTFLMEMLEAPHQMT

The nature of assay [11]: qHTS assay to identify small molecule antagonists of the retinoic acid receptor (RAR) signaling pathway (AID 1159552; further: nearly all actives have a fitted effect of over 50% in size; further: potency means the concentration at half of the fitted maximal effect). An outline of the steps:
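Antagonism of retinol-induced RARE reporter activity was measured in C3RL4 cells. Exposure to compounds and 1 uM final retinol lasted 6 hr at 37 C, with luminescence as endpoint.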

The nature of assay [12]: qHTS assay to identify small molecule agonists of the retinoic acid receptor (RAR) signaling pathway (AID 1159553). The following applies: C3RL4 RARE luciferase reporter, agonist, 6 h; activation: at 73.3 µM (top of the series). An outline of the steps: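 Activation of retinol signaling was monitored via a RARE luciferase reporter in C3RL4 cells. After 6 hr compound treatment at 37 C, detection reagent was added for 30 min at room temperature before luminescence reading.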

In assay [13] the target is Nuclear receptor ROR-gamma (Homo sapiens) (UniProt P51449). Nature of the assay: qHTS assay to identify small molecule antagonists of the retinoid-related orphan receptor gamma (ROR-gamma) signaling pathway (AID 1159521; further: nearly all actives have a fitted effect of over 50% in size; further: potency means the concentration at half of the fitted maximal effect). An outline of the steps:
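Inducible-expression reporter assay: doxycycline (1 uM final) switched on RORγ in CHO cells bearing a ROR response element-luciferase construct, with test compounds present from 2 h beforehand. Decreased luminescence after 16 h defined antagonist activity.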

A short description of assay [14]: qHTS assay to identify small molecule agonists of the endoplasmic reticulum stress response signaling pathway (AID 1159516; active means well fitted activation curve with a large enough effect in the signal ratio in the repeat runs, not every such curve was filed as active; the % refers to the signal ratio). A digest of the protocol: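 Reporter HeLa cells (ESRE-beta-lactamase) underwent 5 hr compound incubation at 37 C and 5% CO2 in quantitative HTS format. Detection followed 2 hr of FRET substrate loading at room temperature.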
The nature of assay [15]: qHTS assay to identify small molecule agonists of the NFkB signaling pathway - cell viability counter screen (AID 1159515; calls by dose curve; further: nearly all actives have a fitted effect of over 55% in size). An outline of the steps:
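5 hr compound treatment of NFkB-bla ME-180 cells (2,000/well, seeded overnight beforehand), followed by reporter substrate for 1.5 hr. CellTiter-Glo added afterward; luminescence after 30 min RT.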

The nature of assay [16]: qHTS assay to identify small molecule antagonists of the estrogen related receptor (ERR) signaling pathway - cell viability counter screen (AID 1224818).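 Further: viability measured after 17.5 h of compound exposure.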 A digest of the protocol: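 In the same ERR cell assay, compound-treated wells (17.5 h, 37 C) were multiplexed with a fluorogenic viability reagent, CellTiter-Fluor, read after 30 min to flag cytotoxic substances.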
The nature of assay [17]: qHTS assay to identify small molecule antagonists of the estrogen related receptor (ERR) signaling pathway (AID 1224819). An outline of the steps:
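qHTS in ERR cells, 2,000/well, 1536 format. Cpd (DMSO) added after 6 h settle, 18 h 37 C. One-Glo luminescence, 30 min RT.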

Assay [18] is described as follows: qHTS assay to identify small molecule agonists of the estrogen related receptor (ERR) signaling pathway (AID 1224820). An outline of the steps: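 ERR reporter cells (NTP line) plated 2,000/well, incubated 6 h at 37 C/5% CO2, then pinned with compounds in DMSO and held 18 h at 37 C. One-Glo added; luminescence read after 30 min at room temperature.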
Assay [19] concerns estrogen-related receptor alpha (ERRalpha) with PGC-1alpha coactivator, human. Nature of the assay: qHTS assay to identify small molecule antagonists of the estrogen related receptor signaling pathway with the pleiotropic PPARgamma coactivator (PGC) (AID 1224821; calls by dose curve). A digest of the protocol:
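Cells engineered for PGC/ERR signalling (line from NTP) were plated 6 h at 37 C/5% CO2, then exposed to DMSO-dissolved compound for 18 h at 37 C. Luciferase activity was read by One-Glo luminescence after 30 min at room temperature.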

Assay [20] can be described thus: qHTS assay to identify small molecule antagonists of the estrogen related receptor signaling pathway with the pleiotropic PPARgamma coactivator (PGC) cell viability counter screen (AID 1224822). An outline of the steps: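 Compounds in DMSO, with positive and negative controls, were applied to PGC/ERR cells (2,000/well) and left 17.5 h at 37 C before CellTiter-Fluor detection.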

The structures appear in SMILES notation. Results filed as inconclusive are left out. The source made the active and inactive calls. Unless noted, the call rests on the fitted dose curve; in most records, active means well fitted curve in the direction sought with a large enough effect in the repeat runs; inconclusive means weak or mixed curves; inactive means no such curve, though single readings can be large; an effect the other way counts as inactive or inconclusive.

Take `CCOC(=O)c1ccc(C#Cc2ccc3c(c2)C(C)(C)CCS3)nc1`: the Potency entry in assay [1], in [2], in assay [3], in assay [4], in [5] and in assay [6] was “inactive” throughout. In addition, the Potency result in assay [7], in assay [8] and in assay [9] was “inactive” in each case.
Take `CCC(=O)OC`: the Potency entry in assay [1], in assay [3], in [4], in [5], in [6] and in assay [7] was “inactive” throughout. The Potency result in assay [10], in assay [8], in assay [9], in assay [11] and in assay [12] was “inactive” in each case.
On to `Cc1cc(O)ccc1O`, for which the Potency entry in assay [1], in [2], in assay [3], in assay [4] and in [10] was “inactive” throughout. Further, the Potency in assay [13] is 24.6 µM (active); in assay [8], 22.1 µM (active).
As to `CO/N=C(/C(=O)N[C@@H]1C(=O)N2C(C(=O)O)=C(COC(N)=O)CS[C@H]12)c1ccco1`, the Potency entry in assay [1], in assay [2], in assay [3], in [4], in [5] and in assay [6] was “inactive” in each case. For the same molecule, the Potency entry in assay [10], in assay [8], in [9], in [11] and in [12] was “inactive” in each case.
In the case of `O=C(O)CCCCCCCCCCCBr`, the Potency result in assay [1], in assay [3], in assay [4], in assay [5], in assay [6] and in assay [7] was “inactive” throughout. Further, the Potency entry in assay [10], in assay [9] and in [11] was “inactive” in each case.
With `CCC1(CO)COCOC1`, the Potency result in [2], in assay [14], in [4], in [5], in assay [13] and in assay [6] was “inactive” in each case. The Potency result in [7], in assay [10], in assay [8], in assay [9], in [11] and in assay [12] was “inactive” throughout.
Turning to `CCCCCCC(C)(C)C(=O)O`, the Potency entry in [1], in assay [2], in assay [4], in [5], in [13] and in assay [6] was “inactive” in each case. Moreover, the Potency result in assay [7], in assay [10], in assay [8], in [9], in [11] and in assay [12] was “inactive” each time.
With `C=C(C)C(=O)OCCOCCOC(=O)C(=C)C`, the Potency result in assay [1], in [2], in assay [15], in assay [4], in assay [5] and in [6] was “inactive” each time. In addition, the Potency entry in [7], in assay [8] and in assay [9] was “inactive” in each case.
Consider `Cc1cc(C)c(N)cc1C`, for which the Potency entry in [1], in assay [14], in assay [4], in assay [5], in assay [6] and in [7] was “inactive” throughout. The Potency entry in [10], in assay [8], in assay [9], in assay [11] and in assay [12] was “inactive” in each case.
In the case of `CN1C(=O)N(c2ccccc2Br)Cc2cnc(Nc3ccc4c(c3)OCC(CO)O4)nc21` (configuration not stated), the Potency entry in assay [15], in [6], in [10] and in assay [12] was “inactive” throughout. In addition, the figures for the Potency in [13] and in assay [8] were 54.5 µM (active) and 0.245 µM (active), respectively.
As to `OCCN1CCN(CCCN2c3ccccc3Sc3ccc(Cl)cc32)CC1`, the Potency result in [1] and in [15] was “inactive” in each case. The Potency in assay [2] was 23.9 µM (active); in assay [8], 16.9 µM (active); in assay [11], 29.8 µM (active). In addition, the outcome in assay [16], in [17], in assay [18], in [19] and in [20] was inactive.

The values are drawn from PubChem BioAssay (Tox21).
